# Compound activity from PubChem.
# Shown are actives, neighbours in structure and some others; about 1.6% of the full set was active somewhere.
# A1 inh: inhibitors of the anti-apoptotic protein A1, read as caspase activation. AID 2462. hit rate 0.066% among 330,000. MEF A1-2A-BIM cells, Caspase-Glo 3/7 luminescence, 3 h; percent of clofoctol response, vehicle zero. caspase activation, % (test concentration not listed);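 active means over half of replicate activation scores above 10%, or exactly half above 10 with the replicate mean above 10; inconclusive means replicate mean below 10 yet half the replicates above 10; inactive means over half of replicates below 10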
# B2AR ag: human beta-2 adrenergic receptor agonism by FAP | P07550 | Am2.2-beta2AR cells, FAP receptor internalization, flow cytometry | response, % (concentration not given with the values) | hit rate 0.43% among 340,000;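 active means response above a set limit, near 3 SD of response in nonfluorescent compounds, cut at about 42% in these data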
# DYRK1A inh: Dyrk1A (rat) kinase inhibition; AID 504441; inhibition, % at 12.5 µM; hit rate 0.43% among 310,000; ADP-Glo luminescence, NFATc1 peptide; in the data active means inhibition above about 50%;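 further: plate controls were vehicle with enzyme for no effect and no enzyme for full effect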
# dFosB act-1: activators of mouse delta FosB homodimer; P13346; purified delta FosB, TAMRA-CDK5 oligo fluorescence polarization; percent of positive-control signal above neutral wells; activation, % at 25 µM; hit rate 0.99% among 340,000;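 active means mean activation above about 17%, with every replicate also reaching it, limit read from the data, passing the limit was not always enough; inconclusive means only one of the two conditions met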
# Target sequence (P13346 whole entry, looked up): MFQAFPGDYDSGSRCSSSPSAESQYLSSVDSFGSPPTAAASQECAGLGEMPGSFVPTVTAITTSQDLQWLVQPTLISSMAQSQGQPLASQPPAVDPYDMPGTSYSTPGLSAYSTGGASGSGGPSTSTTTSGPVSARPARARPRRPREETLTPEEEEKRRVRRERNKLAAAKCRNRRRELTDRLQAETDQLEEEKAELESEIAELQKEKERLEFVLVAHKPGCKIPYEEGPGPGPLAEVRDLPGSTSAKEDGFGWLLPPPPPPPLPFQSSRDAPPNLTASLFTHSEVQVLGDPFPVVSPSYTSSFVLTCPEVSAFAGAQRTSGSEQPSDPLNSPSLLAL
# dFosB act-2: enhances mouse delta FosB homodimer binding to DNA; shares compounds with dFosB act-1; purified delta FosB, TAMRA-CDK5 oligo fluorescence polarization; normalised: neutral wells 0, positive control 100; activation, % at 24.9 µM; 2,400 tested, under 10 active; AID 588690;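 active means highest replicate activation at or above 34% and every replicate reaching that threshold; inconclusive means meets only one of the two criteria; inactive means meets neither criterion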;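 further: higher polarization means more probe DNA bound by delta FosB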
# * hit, by the source's call; ? = inconclusive; · = not tested or not shown.
SMILES,A1 inh,B2AR ag,DYRK1A inh,dFosB act-1,dFosB act-2
CC(=O)Nc1ccc(S(=O)(=O)Oc2ccc(/C=C3\SC(N)=NC3=O)cc2)cc1,0,0,3,130*,·
Cc1c(C=O)c(C=O)c(C)n1Cc1ccccc1,9.3*,15,-4,-10,·
CC1(C)Cc2c(c(-c3ccco3)nc3sc4c(NCCN5CCOCC5)ncnc4c23)CO1,0,42,6,-12,·
Cc1ccc(S(=O)(=O)N2CCCCC2)cc1NC(=O)c1cc(F)c(F)c(F)c1F,0,2,-4,-1,·
Cc1ccc2occ(/C=N/NC(=O)c3ccc(O)cc3)c(=O)c2c1,-1,8,3,52*,2
CC1(C)Cc2nc3sc4c(N(CCO)CCO)ncnc4c3cc2CO1,0,-9,29,-15,·
Cc1cccc(C)c1NC(=O)COC(=O)c1cc(=O)[nH]c2ccccc12,0,2,·,42*,3
Cc1cccc(C(=O)Oc2ccc(/C=N/NC(=O)c3ccc(O)cc3)cc2)c1,-1,12,-1,34*,1
CCOc1ccccc1NC(=O)Cn1nnc(C(=O)NCCc2ccc(OCC)c(OCC)c2)c1N,0,-2,·,8,·
O=C(Nc1ccc2c(c1)CCC2)c1cc(S(=O)(=O)N2CCN(c3ccccc3)CC2)ccc1Cl,0,4,-4,24*,3
COc1cccc(/C=C/C(=O)OCC(=O)c2ccc3c(c2)NC(=O)CO3)c1OC,0,2,6,-11,·
CNC[C@H](Cc1ccccc1)NC[C@@H](Cc1cccc2ccccc12)NCCc1ccc(C)cc1,1,98*,1,30*,·
CS(=O)(=O)c1ccc2nc(NC(=O)c3ccccc3)sc2c1,-12,3,9,0,·
Cc1cccn2c(=O)c(/C=N/O)c(Nc3ccccc3F)nc12,0,10,-4,20*,1
O=C(Nc1ccc(F)cc1)c1nc[nH]c1C(=O)Nc1ccc([N+](=O)[O-])cc1,1,-8,1,?,·
Cc1cc(N2CCN(c3nc(-c4ccc([N+](=O)[O-])cc4)cs3)CC2)c2ccccc2n1,1,15,0,26*,-2
COc1cccc(C(=O)NCc2nnc(SCC(=O)Nc3nccs3)n2-c2ccccc2)c1,1,-3,-3,28*,3
O=C(C[C@@H]1C/C=C\C[C@H](Cc2ccc(F)cc2)C(=O)OC[C@H]2CCCN2C1=O)NCCO,·,-7,-1,-2,·
CC[C@]12c3[nH]c4ccc(Cl)cc4c3CCN1C(=O)[C@@H](CC(=O)NCCc1ccccn1)C[C@@H]2C(=O)N1CCN(C(=O)c2ccco2)CC1,·,0,-2,-8,·
Cc1cccc(Nc2nc(N)c([N+](=O)[O-])c(NCc3ccco3)n2)c1,0,-12,26,53*,5
COc1ccccc1-c1cc(C(=O)Nc2ccc(F)cc2F)no1,1,-1,3,25*,2
Cc1cccc(-c2cc3nc(-c4ccccc4)cc(=O)n3[nH]2)c1,-5,12,1,-13,·
CCc1cc2cc3c(cc2nc1SCC(=O)Nc1cc(C)on1)OCO3,-1,3,-7,49*,-2
O=C(Cn1c(O)c(/C=C2\C=Nc3ccccc32)sc1=O)N1CCOCC1,1,-11,-3,-1,·
O=C(Nc1nc2c(s1)CN(Cc1ccccc1)CC2)c1cccc(S(=O)(=O)N2CCc3ccccc32)c1,0,-15,-2,74*,-19
SMILES,A1 inh,B2AR ag,DYRK1A inh,dFosB act-1,dFosB act-2
COc1ccc(NC(=O)COC(=O)C2CC(=O)N(CCc3ccc(OC)c(OC)c3)C2)cc1Cl (stereo not drawn),1,1,2,-14,·
COc1ccc(CN2C(=O)C(Cc3ccccc3)Nc3ncnc(N4CCc5ccccc5C4)c32)cc1 (stereo not drawn),-1,·,·,·,·
COc1cc(OC)c(N(C)S(=O)(=O)c2cccc(C(=O)Nc3nnc(C4CC4)s3)c2)cc1Cl,?,-7,-2,63*,-7
CC(=O)NC1C(OCc2ccccc2)OC2COC(C)(C)OC2C1O (stereo not drawn),0,-5,1,8,·
Cc1cccc(NC(=O)C2CCCN(S(=O)(=O)c3ccc4[nH]c(=O)ccc4c3)C2)n1 (stereo not drawn),1,12,-5,-8,·
COc1ccc(NC(=O)COC(=O)c2ccc3c(c2)OCCO3)cc1OC,-2,-2,·,48*,2
C[C@]12CC[C@H](O)CC1=C[C@H](O)C1C2CC[C@@]2(C)C1CC[C@@]2(O)C#Cc1ccc(CN)cc1 (stereo partly drawn),·,0,0,24*,3
O=C(OCC(=O)N1CCCC1)c1cc(Cl)ccc1[N+](=O)[O-],0,-1,5,-3,·
COc1cc(OC)c2cc(C(=O)N[C@H](C(=O)N3CCC[C@H]3C(=O)O)C(C)C)n(C)c2c1,0,-3,2,-1,·
CCCCNc1c(-c2ccc(SC(C)CC)c(OC)c2)nc2ccc(C)cn12 (stereo not drawn),-2,22,-3,-9,·
CN(C)CCN(C(=O)c1ccc(S(=O)(=O)N2CCc3ccccc32)cc1)c1nc2ccc(F)cc2s1,0,-3,-3,62*,0
COc1ccc(NC(=O)c2cc(S(=O)(=O)N3CCc4ccccc43)cn2C)cc1OC,0,25,3,3,·
Cc1cc(C)c(C(=O)COC(=O)c2c(C)noc2C)cc1C,-1,-10,-1,-6,·
C=CCN(c1ccccc1Cl)S(=O)(=O)c1cc(C(=O)N2CCCC2)ccc1Cl,-1,13,-3,-6,·
C/C(=N/O)c1ccc2c(c1)OCCOCCOc1cc(/C(C)=N/O)ccc1OCCOCCO2,1,1,-3,21*,5
O=C(N/N=C/c1ccc(OC(=O)c2cccc(F)c2)cc1)c1cccnc1,-4,-1,-5,94*,-1
Cc1cc(S(=O)(=O)Nc2ccc(C(=O)NCC(C)(C)N3CCOCC3)cc2)ccc1F,0,1,-3,-7,·
COc1ccc(C(=O)N(Cc2ccco2)Cc2cccs2)c(O)c1,-1,2,0,-4,·
CN(C(=S)NC(=O)Cc1ccccc1)c1ccccc1,0,-2,-1,3,·
CCCCOc1ccc(C(=O)Nc2cccc(-n3cnnn3)c2)cc1OC,0,-1,-2,-2,·
CC(=O)c1nn(-c2cccc(Br)c2)cc1C(=O)c1ccccc1,0,-2,-2,1,·
Cc1ccc(NC(=O)CC2SC(=O)NC2=O)cc1 (stereo not drawn),1,-3,2,-3,·
O=C(Nc1cccc2c1CCCC2)C1CCCN(S(=O)(=O)c2cccc3nonc23)C1 (stereo not drawn),0,-8,-1,24*,4
CN(C(=O)COC(=O)/C=C/c1ccc2c(c1)OCO2)c1c(N)n(Cc2ccccc2)c(=O)[nH]c1=O,-1,0,11,53*,1
CS(=O)(=O)N1CCc2ccc(NC(=O)C3CCCO3)cc2C1 (stereo not drawn),0,1,-2,-3,·
CCOc1cc(C(=O)Oc2cc(C)[nH]c(=O)c2[N+](=O)[O-])cc(OCC)c1OCC,0,2,-10,0,·
CCc1nnc(NC(=O)c2cccc(S(=O)(=O)N3CCc4ccccc43)c2)s1,0,-4,-2,34*,0
